The structures appear in SMILES notation. Inconclusive results are not listed. A number with no mark means an inactive call. Activity calls are given as the source filed them. Calls follow the shape of the dose curve; as a rule, active = well fitted cell-killing curve with a large enough effect in the repeat runs; inconclusive = weak or mixed curves, or effect the other way; inactive = no such curve, though single readings can be large or run the other way.
% is scaled to controls: 0 for no effect and ±100 for the full control effect; potency is read from the fitted curve at half-maximal effect.

A short description of this assay: qHTS assay to identify small molecule agonists of the RXR signaling pathway - cell viability counter screen (AID 1159529). Also: nearly all actives have a fitted effect of over 50% in size. To be noted: RXR-alpha-bla HEK293T viability, CellTiter-Glo, 16 h; series mostly up to 76.8 µM; activity change, negative = cytotoxicity: at the top concentration. The source says: National Center for Advancing Translational Sciences [NCATS]
NIH Chemical Genomics Center [NCGC]
U.S. Environmental Protection Agency [EPA]
National Institutes of Environmental Health Sciences [NIEHS]
National Toxicology Program [NTP]
U.S. Food and Drug Administration [FDA]
The Retinoid X receptor (RXR), a nuclear hormone receptor expressed in liver, spleen, placenta, epidermis, central nervous system. These receptors are able to form homo and heterodimers with other nuclear receptors and due to this heterodimerizing ability, RXR functions as master regulators producing diverse physiological effects. Three subtypes of RXR exist; alpha, beta and gamma. Retinoid X receptor alpha (RXR-alpha) has potential roles in metabolic signaling pathways, skin alopecia, dermal cysts, cardiac development, insulin sensitization etc. Therefore screening environmental chemicals on RXR-alpha signaling can be used for the studies focused on such therapeutic applications. For quantification of RXR-alpha ligands signaling, GeneBLAzer RXR alpha-UAS-bla HEK 293T (Life Technologies, Carlsbad, CA) cells containing a beta-lactamase reporter-gene under control of Retinoid X receptor-alpha response element were used to screen Tox21 10K library. The cytotoxicity of the Tox21 compound library against the RXR-alpha HEK 293T cell line was tested in parallel by measuring cell viability using CellTiter-Glo assay (Promega Corporation, Madison, WI) in the same wells.
Tox21 Assay Protocol Summary:
RXR-alpha HEK 293T cells were dispensed at 2,000 cells/6 uL of assay medium containing 2% charcoal-stripped FBS using a Multidrop Combi (ThermoFisher Scientific, Waltham, MA) dispenser. The assay was performed in black wall/clear-bottom 1536-well plates (Greiner Bio-One North America Inc. Monroe, NC). Tetraoctyl ammonium bromide was used as a positive control in the cytotoxicity screen. After the assay plates were incubated at 37 C and 5% CO2 for 5 hr, 23 nL of compounds dissolved in DMSO, positive control or DMSO only were transferred to the assay plate by a Pintool station (Kalypsys, San Diego, CA). The assay plates were incubated at 37 C and 5% CO2 for 16 hr. One uL of LiveBLAzer B/G FRET substrate (Life Technologies) was added using a Flying Reagent Dispenser (FRD) (Aurora Discovery, San Diego, CA) and the plates were incubated at room temperature for 2 hr. Fluorescence intensity (405 nm excitation, 460/530 nm emission) was measured using an Envision plate reader (PerkinElmer, Shelton, CT). For cytotoxicity, 4 uL/well of CellTiter-Glo reagent was added into the assay plates using an FRD. After 30 min incubation at room temperature, the luminescence intensity was measured using a ViewLux plate reader (PerkinElmer).
(In qHTS, concentration-response curves come from the screen itself.)
`Cc1onc(-c2ccccc2)c1C(=O)Cl`: the “activity change, negative = cytotoxicity” value was 2.86% [at 35.3 µM]. In the case of `CCc1cc2cc(OC)c(OC)cc2c(Cc2ccccc2)n1`, the “activity change, negative = cytotoxicity” value is -3.62% [at 35.3 µM]. The same measure, in the same setting: the same measure for `CO[C@@]1(NC(=O)CSCC#N)C(=O)N2C(C(=O)O)=C(CSc3nnnn3C)CS[C@@H]21`: 15.1% [at 35.3 µM]. Same read-out and setting: the result for `CN1C(=O)CC(c2ccccc2)C1=O` (stereo not given) reads 11.4% [at 35.3 µM]. On the same count and under the same terms, the result for `CNCCC(Oc1ccccc1OC)c1ccccc1` (stereo not given) reads 5.82% [at 35.3 µM]. Regarding `CCCCCCCCOC(=O)CCCCCCCCC(=O)OCCCCCCCC`, the “activity change, negative = cytotoxicity” value was 1.4%.

Consider `O=C1CCCCC1C1CCCCC1` (stereo not given), for which the “activity change, negative = cytotoxicity” value was -9.08%. With `CC(C)C(=O)OC/C=C/c1ccccc1`, the “activity change, negative = cytotoxicity” value was -15.3%. Regarding `O=C(Cl)c1cccc([N+](=O)[O-])c1`, the “activity change, negative = cytotoxicity” value is 0.8%. On the same count and under the same terms, the result for `C=CCCC=C` reads -0.175%. Same read-out and setting: the result for `CC(C)O` reads -21%. As for `O=C1CCCCCCCCCCC(=O)OCCO1`, the “activity change, negative = cytotoxicity” value is -21.9%. The same measure, in the same setting: the result for `CCc1nnc(NS(=O)(=O)c2ccc(N)cc2)s1` reads 1.51% [at 35.3 µM]. On the same count and under the same terms, the result for `C1CCOC1` reads 0.716%. Still for that read-out and setting: the same measure for `O=C(CC(=O)C(F)(F)F)c1ccccc1`: -5.9%.

Regarding `O=C(O)c1ccccc1Nc1cc(Cl)ccc1C(=O)O`, the activity change, negative = cytotoxicity was -23.8% [at 15.8 µM]. The same measure, in the same setting: the same measure for `Cc1ccc(C)c(N)c1`: 2.9%; for `Cc1ccccc1C(=O)Nc1ccc(C(=O)N2CCCC(O)c3cc(Cl)ccc32)c(C)c1` (stereo not given): -13.3% [at 35.3 µM]; for `CC(C)=CCCC(C)CCOC=O` (stereo not given): -15.4%. The same measure, in the same setting: the same measure for `NNS(=O)(=O)c1ccc(Oc2ccc(S(=O)(=O)NN)cc2)cc1`: 1.09%; for `COc1cc(C)ccc1C(C)C`: 1.06%. For the compound `CCCN(CCC)C(=O)C(CCC(=O)O)NC(=O)c1ccccc1` (stereo not given), the “activity change, negative = cytotoxicity” value was 8.23% [at 35.3 µM]. As to `CCC/C=C/CO`, the “activity change, negative = cytotoxicity” value was 5.76%. Same read-out and setting: the result for `CC1(C)C(=O)N(Cl)C(=O)N1Br` reads -19%.

Regarding `CCOc1ccccc1N`, the “activity change, negative = cytotoxicity” value was 13.2%.

With `COC(=O)c1ccc(OC)cc1`, the “activity change, negative = cytotoxicity” value was -2.57%. The same measure, in the same setting: the same measure for `C[C@@H]1CN(c2c(F)c(F)c3c(=O)c(C(=O)O)cn(C4CC4)c3c2F)C[C@H](C)N1`: 10.3% [at 15.8 µM]. On the same count and under the same terms, the same measure for `C[C@@H](N)C(=O)O`: 5.86% [at 35.3 µM]; for `CC(C)OC(C)C`: -0.669%; for `CN1CCN(N)CC1`: 0.0173% [at 35.3 µM]. Turning to `CCCCCCCCCCCCOCCOS(=O)(=O)O`, the Potency is 19.5 µM (active). As to `CN1CCN(c2c(F)cc3c(=O)c(C(=O)O)cn(CCF)c3c2F)CC1`, the “activity change, negative = cytotoxicity” value was 0.131% [at 35.3 µM]. On the same count and under the same terms, the result for `CCOC(=O)c1ccccc1O` reads 4.25% [at 35.3 µM]; that for `CC(C)S`, 6.3%.

Consider `COC(=O)c1ccc2cc(C(=O)OC)ccc2c1`, for which the activity change, negative = cytotoxicity is -6.68% [at 15.8 µM].

On to `Cc1cccc(C)c1NC(=O)CN1CCCCCC1`, for which the “activity change, negative = cytotoxicity” value was -11.6% [at 35.3 µM]. The same measure, in the same setting: the same measure for `CCC1(C)NC(=O)NC1=O` (stereo not given): 14.8%; for `Cc1c(C(=O)NCCO)[n+](=O)c2ccccc2n1[O-]`: 11.3% [at 35.3 µM]. The same measure, in the same setting: the same measure for `C=CCc1cc(OC)c(O)c(C(=O)NCCO)c1`: -2.87% [at 35.3 µM]; for `CC(=O)N(CC(O)CN(C(C)=O)c1c(I)c(C(=O)NCC(O)CO)c(I)c(C(=O)NCC(O)CO)c1I)c1c(I)c(C(=O)NCC(O)CO)c(I)c(C(=O)NCC(O)CO)c1I` (stereo not given): 3.42% [at 35.3 µM].

For the origin of these results see PubChem BioAssay (Tox21).
